Records with an inconclusive call do not appear. A call without a number means that no potency is given here. Active and inactive are the calls of the source. Unless noted, calls come from the whole dose curve; as a rule, active = well fitted curve in the direction sought with a large enough effect in the repeat runs; inconclusive = weak or mixed curves; inactive = no such curve, though single readings can be large; an effect the other way counts as inactive or inconclusive.
What was measured:
[1] = qHTS assay for small molecules that induce genotoxicity in human embryonic kidney cells expressing luciferase-tagged ATAD5 (AID 651632); note: nearly all actives have a fitted effect of over 15% in size
Outline: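 Increased luciferase signal from ATAD5-tagged reporter cells indicates DNA-damage-driven ATAD5 induction. HEK293T cells are treated for 16 hr at 37C before detection with Amplite.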

[2] = qHTS assay for small molecule agonists of the p53 signaling pathway - cell viability (AID 651633; calls by dose curve;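 note: p53RE-bla HCT reporter cells with a stable beta-lactamase p53 reporter; series mostly up to about 83 µM; nearly all actives have a fitted effect of over 30% in size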)
Outline: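 p53RE-bla cells, seeded at 4,000 per well and rested 5 h at 37 C/5% CO2, received compounds in DMSO for 16 h at 37 C. CellTiter-Glo was then added, and luminescence was read after 30 min at room temperature to gauge cytotoxicity.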

[3] = qHTS assay for small molecules that induce genotoxicity in human embryonic kidney cells expressing luciferase-tagged ATAD5 - cell viability (AID 651634; calls by dose curve; note: nearly all actives have a fitted effect of over 25% in size; note: potency is the fitted concentration of half-maximal effect)
Outline: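 Cytotoxicity counterscreen in HEK293T cells bearing an ATAD5-luciferase reporter: live-cell protease activity measured by CellTiter-Fluor fluorescence after 15.5 hr compound exposure.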

[4] = qHTS assay for small molecule disruptors of the mitochondrial membrane potential (AID 720635); note: potency is the fitted concentration of half-maximal effect
Outline: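 HepG2 cells (2,000/well) attached overnight at 37C, then took compound for 1 hr at 37C, 5% CO2. Mito-MPS dye was added for 30 min; fluorescence was read at 490/535 nm (monomers) and 540/590 nm (aggregates).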

[5] = qHTS assay to test for compound auto fluorescence at 590 nm (red) in HepG2 cells (AID 720674)
Outline: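 Rose Bengal sodium served as the red fluorophore standard. HepG2 monolayers (overnight attachment, MEM with 10% FBS) were exposed to test compounds for 1 hr at 37 C and read at Ex 540/Em 590 nm.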

[6] = qHTS assay to test for compound auto fluorescence at 535 nm (green) in HepG2 cells (AID 720675)
[7] = qHTS assay to test for compound auto fluorescence at 460 nm (blue) in HEK293 cells (AID 720678)
Outline: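 Blue-channel (Ex/Em 405/460 nm) intensity measured in HEK293 cultures after overnight compound exposure at 37C; signal expressed relative to triamterene. Cells plated 2,000 per well in 10% dialyzed FBS medium and allowed 4-5 hr to attach.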

[8] = qHTS assay to test for compound auto fluorescence at 590 nm (red) in HEK293 cells (AID 720679)
Outline: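 Red-channel autofluorescence (Ex/Em 540/590 nm; Rose Bengal sodium reference) was measured after overnight 37C, 5% CO2 exposure of attached HEK293 cells, 2,000 per well in medium with 10% dialyzed FBS.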

[9] = qHTS assay to test for compound auto fluorescence at 535 nm (green) in HEK293 cells (AID 720680)
[10] = qHTS assay to test for compound auto fluorescence at 460 nm (blue) in HEK293 cell free culture (AID 720681)
Outline: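 Test compounds were pinned into cell-free culture medium (DMEM with 10% FBS) and fluorescence was read directly at Ex/Em 405/460 nm. Signals were expressed as fluorescence equivalents of triamterene, with DMSO vehicle as control.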

[11] = qHTS assay to test for compound auto fluorescence at 535 nm (green) in HEK293 cell free culture (AID 720682)
Outline: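 Green-channel intensity (Ex/Em 485/535 nm) was recorded from compound-treated wells containing only DMEM with 10% FBS. Fluorescein provided the equivalency standard.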

[12] = qHTS assay to test for compound auto fluorescence at 590 nm (red) in HEK293 cell free culture (AID 720683)
Outline: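 Tox21 10K library compounds were pinned into cell-free DMEM with 10% FBS and fluorescence was read at excitation 540 nm. Activity is expressed as Rose Bengal sodium equivalency.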

[13] = qHTS assay to test for compound auto fluorescence at 590 nm (red) in HepG2 cell free culture (AID 720684)
Outline: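 Red fluorescence (540 nm excitation, 590 nm emission) was measured after compound transfer into cell-free MEM supplemented with 10% FBS. Values are equivalencies against Rose Bengal sodium.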

[14] = qHTS assay to test for compound auto fluorescence at 460 nm (blue) in HepG2 cell free culture (AID 720685)
Outline: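 Compound (23 nL) or DMSO pinned into cell-free MEM with 10% FBS; blue fluorescence read at 405/460 nm excitation/emission, expressed as auto-fluorescence equivalency to triamterene.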

[15] = qHTS assay to test for compound auto fluorescence at 535 nm (green) in HepG2 cell free culture (AID 720686)
[16] = qHTS assay to test for compound auto fluorescence at 460 nm (blue) in HepG2 cells (AID 720687)
Outline: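 Cells (2,000/well in MEM with 10% FBS) attached overnight at 37 C, then were exposed to compound or DMSO for 1 hr at 37 C, 5% CO2. Fluorescence read at Ex/Em 405/460 nm, expressed as triamterene-equivalent signal.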

[17] = molecular target: Glucocorticoid receptor (Homo sapiens) (UniProt P04150); experiment: qHTS assay to identify small molecule agonists of the glucocorticoid receptor (GR) signaling pathway (AID 720691; active = well fitted activation curve with a large enough effect in the signal ratio in the repeat runs, not every such curve was filed as active; the % refers to the signal ratio)
Chain of Glucocorticoid receptor (Homo sapiens) (P04150 whole entry, looked up): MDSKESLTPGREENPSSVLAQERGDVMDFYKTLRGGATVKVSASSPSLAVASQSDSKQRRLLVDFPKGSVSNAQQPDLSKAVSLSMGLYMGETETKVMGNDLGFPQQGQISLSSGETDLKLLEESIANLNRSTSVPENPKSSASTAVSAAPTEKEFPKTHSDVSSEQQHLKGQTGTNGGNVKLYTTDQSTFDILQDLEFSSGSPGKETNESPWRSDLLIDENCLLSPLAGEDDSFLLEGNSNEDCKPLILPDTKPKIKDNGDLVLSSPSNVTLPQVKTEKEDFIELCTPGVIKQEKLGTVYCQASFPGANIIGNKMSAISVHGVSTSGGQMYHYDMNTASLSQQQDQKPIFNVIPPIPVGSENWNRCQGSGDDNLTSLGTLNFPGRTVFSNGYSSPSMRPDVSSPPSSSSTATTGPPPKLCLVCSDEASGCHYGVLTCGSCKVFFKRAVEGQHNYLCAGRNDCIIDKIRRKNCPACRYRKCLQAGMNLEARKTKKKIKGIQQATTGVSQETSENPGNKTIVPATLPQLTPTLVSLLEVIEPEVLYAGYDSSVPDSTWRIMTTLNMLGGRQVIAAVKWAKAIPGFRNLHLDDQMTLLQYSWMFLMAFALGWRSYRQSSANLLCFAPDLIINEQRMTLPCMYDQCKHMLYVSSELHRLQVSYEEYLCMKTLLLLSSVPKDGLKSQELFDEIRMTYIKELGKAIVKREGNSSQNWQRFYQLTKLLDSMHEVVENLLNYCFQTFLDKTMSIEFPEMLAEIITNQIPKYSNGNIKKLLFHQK
Outline: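 Agonist mode in a HeLa line carrying a GRE-controlled beta-lactamase reporter. Compounds act for 18 h at 37 C before a 2 h room-temperature FRET substrate step and fluorescence reading.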

[18] = qHTS assay for small molecule disruptors of the mitochondrial membrane potential - cell viability (AID 720634; calls by dose curve;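 note: human HepG2 liver cancer cells; series mostly up to about 83 µM; nearly all actives have a fitted effect of over 20% in size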)
Outline: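 After overnight attachment at 37 C, HepG2 cells received compound or DMSO vehicle for 1 hr. Viability is then taken from ATP-driven luminescence following a 30 min room-temperature CellTiter-Glo step.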

[19] = molecular target: Glucocorticoid receptor (Homo sapiens) (UniProt P04150); experiment: qHTS assay to identify small molecule antagonists of the glucocorticoid receptor (GR) signaling pathway (AID 720692; active = well fitted inhibition curve with a large enough effect in the signal ratio in the repeat runs, not every such curve was filed as active; the % refers to the signal ratio)
Outline: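 Cells plated, rested 4 h at 37 C/5% CO2; compounds in DMSO pin-transferred; dexamethasone added to 5 nM final; 18 h at 37 C; B/G FRET substrate added, 2 h room temperature; fluorescence measured.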

SMILES	Potency [1]	Potency [2]	Potency [3]	Potency [4]	outcome [5]	outcome [6]	Potency [7]	outcome [8]	outcome [9]	Potency [10]	outcome [11]	outcome [12]	outcome [13]	Potency [14]	outcome [15]	Potency [16]	Potency [17]	Potency [18]	Potency [19]
NC(=O)Nc1ccc(Cl)cc1	inactive	inactive	inactive	inactive	inactive	inactive	inactive	inactive	inactive	inactive	inactive	inactive	inactive	inactive	inactive	inactive	inactive	–	–
Brc1cc(-c2ccc(Br)c(Br)c2Br)cc(Br)c1Br	inactive	inactive	inactive	–	inactive	inactive	–	–	inactive	inactive	inactive	–	inactive	inactive	inactive	inactive	inactive	inactive	–
Oc1cc(O)c(Cl)cc1Cl	inactive	inactive	inactive	7.03 µM (active)	–	inactive	inactive	inactive	inactive	–	inactive	inactive	inactive	inactive	inactive	inactive	inactive	–	inactive
N#C/C(=C1/SC[C@@H](c2ccc(Cl)cc2Cl)S1)n1ccnc1	inactive	inactive	inactive	–	inactive	inactive	inactive	inactive	inactive	inactive	inactive	inactive	inactive	inactive	inactive	inactive	inactive	–	–
CO[C@H]1C=CO[C@@]2(C)Oc3c(C)c(O)c4c(O)c(c5c(c4c3C2=O)=NC2(CCN(CC(C)C)CC2)N=5)NC(=O)/C(C)=C\C=C/[C@H](C)[C@H](O)[C@@H](C)[C@@H](O)[C@@H](C)[C@H](OC(C)=O)[C@@H]1C	inactive	inactive	53.3 µM (active)	–	inactive	inactive	inactive	inactive	inactive	inactive	inactive	–	inactive	inactive	inactive	inactive	inactive	inactive	–
CCCCCCCCCCCC[N+](C)(C)CCCS(=O)(=O)[O-]	inactive	inactive	inactive	inactive	inactive	inactive	inactive	–	inactive	inactive	inactive	inactive	inactive	inactive	inactive	inactive	inactive	–	–
CCCCCCCC/C=C\CCCCCCCC(=O)OC(CO)CO	inactive	inactive	inactive	–	inactive	inactive	–	inactive	inactive	inactive	inactive	inactive	inactive	inactive	inactive	inactive	inactive	inactive	–
CC(CCO)CCc1ccccc1 (stereo not drawn)	inactive	inactive	inactive	–	inactive	inactive	–	–	inactive	inactive	inactive	–	inactive	inactive	inactive	inactive	inactive	inactive	inactive
O=C1NCCN1	inactive	inactive	inactive	–	inactive	inactive	inactive	inactive	inactive	inactive	inactive	inactive	inactive	inactive	inactive	inactive	inactive	–	inactive
O=S(=O)(c1ccccc1)c1ccc(Cl)cc1	inactive	inactive	inactive	–	inactive	inactive	inactive	inactive	inactive	inactive	inactive	inactive	inactive	inactive	inactive	inactive	inactive	–	inactive
CO[Si](C)(OC)OC	inactive	inactive	inactive	–	inactive	inactive	inactive	inactive	inactive	inactive	inactive	inactive	inactive	inactive	inactive	inactive	inactive	inactive	inactive
Cc1occc1C(=O)Nc1ccc(C(=O)N2CCC(F)(F)/C(=C\C(=O)N3CCC(N4CCCCC4)CC3)c3ccccc32)cc1	inactive	inactive	inactive	–	inactive	inactive	inactive	inactive	inactive	inactive	inactive	inactive	inactive	inactive	inactive	inactive	inactive	inactive	inactive
CCOC(=O)OCC	inactive	inactive	inactive	–	inactive	inactive	inactive	inactive	inactive	inactive	inactive	inactive	inactive	inactive	inactive	inactive	inactive	–	inactive
C=CC(C)=CCC=C(C)C	inactive	inactive	inactive	–	inactive	inactive	inactive	inactive	inactive	inactive	inactive	inactive	inactive	inactive	inactive	inactive	–	–	–
CN(C)CCOC1=Cc2ccccc2Sc2ccc(Cl)cc21	inactive	–	inactive	–	inactive	inactive	inactive	inactive	inactive	inactive	inactive	inactive	inactive	inactive	inactive	inactive	inactive	inactive	–
Nc1ccc(Cl)cc1[N+](=O)[O-]	inactive	–	–	–	inactive	inactive	inactive	inactive	inactive	inactive	inactive	inactive	inactive	inactive	inactive	inactive	–	inactive	–

Source: PubChem BioAssay (Tox21)
